From PubChem BioAssay come the findings set out here.

Assay [1] in a line: inhibitors of TNFa-induced NFkB p65 translocation, primary screen, imaging, HUVEC, MLSMR starter and 10KST1 sets (AID 438;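 active = inhibition above 20% together with a positive visual image hit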;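 also: compound added about 3h40 before a 20 min TNFalpha stimulation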;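 as to inhibition: signal is the nuclear over cytoplasmic p65 intensity ratio per well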). Particulars: HUVEC TNFa-induced p65 nuclear translocation; cell count: measured here: nuclei count (cytotoxicity indicator), at 2.08 µM; inhibition: at 2 µM, stronger effect = higher value, 0% TNFa-plus-vehicle, 100% no-TNFa wells.
Assay [2] in a line: inhibitors of mutant huntingtin aggregation, primary screen, imaging, exon1htt(103Q)mCFP cells, high-content imaging (AID 483;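 active = visual image review flags a hit and inhibition of aggregation exceeds 20%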;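 also: compound exposure lasted 3 days before fixation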;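 as to nuclei count: percent of the per-plate median nuclei count of sample wells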). Particulars: exon1htt(103Q)mCFP cell line, aggregate imaging, at 2 µM; inhibition of aggregation: stronger effect = higher value; nuclei count: measured here: cell count, toxicity.
A short description of assay [3]: inhibitors of E-selectin induction by TNFa, primary screen, imaging, HUVEC, immunofluorescence, MLSMR starter and 10KST1 sets (AID 487;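 active = visually confirmed hit in the image check and inhibition above 20%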;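 as to inhibition: signal is fraction of cell area covered by stained E-selectin grains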;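 as to nuclei count: 100% = median nuclei count of all wells on the same plate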). Particulars: HUVEC TNFalpha-induced E-selectin immunofluorescence imaging, at 2 µM; inhibition: stronger effect = higher value; nuclei count: measured here: cell number, toxicity.
Assay [4] has as its target Voltage-gated potassium channel subunit beta-2 (Rattus norvegicus) (UniProt P62483). Kind of assay: KvBeta enzyme negative modulators, primary screen, biochemical, NADPH fluorescence (AID 622;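 active = fluorescence slope higher than the sample average by over 3 SD, cut at about -0.22 in these data, passing the limit was not always enough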;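 also: slope of raw intensity against log time taken from 70 to 1610 s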). Particulars: recombinant KvBeta, 4-cyanobenzaldehyde reduction, at 10 µM, stronger effect = higher value.
The target is the same in assay [5]. In words: KvBeta positive modulators, primary screen, biochemical, NADPH fluorescence (AID 623;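 active = NADPH fluorescence slope more negative than the mean of all samples by about 3 SD, 99.7% confidence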;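 also: fluorescence intensity change per second fitted from 20 to 320 s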). The note with it: Recombinant KvBeta, NADPH fluorescence decrease slope, 10 min; at 10 µM; stronger effect = lower value.
Assay [6] deals with Alpha-2C adrenergic receptor (Homo sapiens) (UniProt P18825). Kind of assay: modulators of alpha2C/GIRK thallium flux, primary screen, cell-based, HEK293 alpha2C/GIRK1/2 (AID 624;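 active = fluorescence slope after compound addition differing from the mean of all screened samples at 99.7% confidence, in either direction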;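 also: slope of fluorescence ratio to pre-addition baseline per second over 15 to 24 s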). The note with it: thallium flux BTC fluorescence, at 10 µM, actives lie on both sides.
Assay [7] in a line: inhibitors of Sendai virus-induced IRF3 signaling, primary screen, TLR/RLR signaling modifier project, cell-based, Sendai virus stimulus, luciferase, 10K MLSCN set (AID 602276).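 Also: firefly luciferase from ISG56 promoter only with Renilla not read in this screen; 0% = Sendai virus plus DMSO and 100% = medium plus DMSO without virus.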 Particulars: HEK293 RL24 IRF3 luciferase reporter, at 10 µM, stronger effect = higher value.
A short description of assay [8]: inhibitors of poly I:C-induced TLR3 signaling, primary screen, cell-based, poly I:C stimulus, luciferase, 10K MLSCN set (AID 602277;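 active = inhibition of the reporter signal at or above 50%; inactive = inhibition below 50%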). The note with it: HEK293-TLR3 RL24 IRF3 luciferase reporter, at 10 µM, stronger effect = higher value. For orientation: In a reporter assay the amount or activity of a reporter protein is the signal.

Activity calls are given as the source filed them.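 The calls were made as follows, unless noted: active = inhibition at or above 50% at 10 µM; inactive = inhibition below 50%.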

Chain of Voltage-gated potassium channel subunit beta-2 (Rattus norvegicus) (P62483 whole entry, looked up): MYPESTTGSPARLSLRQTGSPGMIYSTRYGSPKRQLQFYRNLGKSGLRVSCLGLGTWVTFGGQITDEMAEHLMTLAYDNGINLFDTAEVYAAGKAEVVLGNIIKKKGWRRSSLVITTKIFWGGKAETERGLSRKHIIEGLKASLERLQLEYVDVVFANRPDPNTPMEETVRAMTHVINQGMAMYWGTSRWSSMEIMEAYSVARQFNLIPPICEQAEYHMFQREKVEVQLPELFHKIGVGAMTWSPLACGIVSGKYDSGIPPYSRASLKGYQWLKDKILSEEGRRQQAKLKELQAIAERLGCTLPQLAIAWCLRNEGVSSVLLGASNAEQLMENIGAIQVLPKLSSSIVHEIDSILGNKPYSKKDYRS
Chain of Alpha-2C adrenergic receptor (Homo sapiens) (P18825 whole entry, looked up): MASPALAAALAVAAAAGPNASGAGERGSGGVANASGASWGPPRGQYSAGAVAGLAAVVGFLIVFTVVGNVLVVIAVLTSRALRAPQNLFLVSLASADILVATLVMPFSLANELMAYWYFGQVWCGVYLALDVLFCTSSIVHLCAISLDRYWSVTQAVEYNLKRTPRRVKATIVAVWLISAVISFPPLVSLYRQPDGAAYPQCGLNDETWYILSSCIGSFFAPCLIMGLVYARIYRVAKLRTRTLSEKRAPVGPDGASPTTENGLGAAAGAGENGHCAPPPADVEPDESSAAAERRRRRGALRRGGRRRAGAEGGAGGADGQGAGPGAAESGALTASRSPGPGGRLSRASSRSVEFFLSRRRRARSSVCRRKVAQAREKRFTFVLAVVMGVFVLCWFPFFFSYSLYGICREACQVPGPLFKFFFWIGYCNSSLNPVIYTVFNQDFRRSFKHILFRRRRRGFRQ

As usually defined, the inhibition is the drop in the measured response relative to a control, in per cent. In the case of `CCOC(=O)c1cccc(NC(=O)CS(=O)(=O)Cc2nc(-c3cccc(OC)c3)oc2C)c1`, in assay [1], the cell count is 572. The inhibition was -40.8% (inactive) in assay [1], -15.4% (inactive) in assay [3], -5.01% (inactive) in assay [7] and 12.4% (inactive) in assay [8]. Besides, the inhibition of aggregation in assay [2] is -19.3% (inactive). The nuclei count in assay [2] is 106%; in assay [3], 102%. Further, the fluorescence slope in assay [4] was -0.524 (inactive). Further, the NADPH fluorescence slope in assay [5] is -3.5e-05 (inactive). Moreover, the slope in assay [6] is 0.00568 (inactive).

Take `Cc1cccc(NC(=O)C2CCCN2C(=O)OCC(C)C)c1C` (centres undefined): in assay [1], the cell count turned out to be 728. Besides, the inhibition was -6.9% (inactive) in assay [1], -120% (inactive) in assay [3], 5.88% (inactive) in assay [7] and 14.1% (inactive) in assay [8]. In assay [2], the inhibition of aggregation was -27.8% (inactive). For the same compound, the nuclei count in assay [2] stood at 109%; in assay [3] it was 119%. The fluorescence slope in assay [4] was -0.322 (inactive). Further, the NADPH fluorescence slope in assay [5] was -6.4e-05 (inactive). In addition, the slope in assay [6] is 0.00484 (inactive).

With `CCOc1ccc(-c2nc(C#N)c(N3CCCCCC3)o2)cc1`, the cell count in assay [1] turned out to be 759. For the same compound, the inhibition in assay [1] was 6% (inactive); in assay [3] it was -122% (inactive); in assay [7] it was -2.19% (inactive); in assay [8] it was 4.25% (inactive). Moreover, the inhibition of aggregation in assay [2] was 11.5% (inactive). Also, the nuclei count in assay [2] came to 110%; in assay [3], 114%. In addition, in assay [4], the fluorescence slope was -0.579 (inactive). The NADPH fluorescence slope in assay [5] is -1.9e-05 (inactive). The slope in assay [6] is 0.0066 (inactive).

Regarding `O=C(c1ccccc1)N1CCN(Cc2ccccc2Br)CC1`, the cell count in assay [1] amounted to 234. Besides, the inhibition in assay [1] is -2.5% (inactive); in assay [3], -25.8% (inactive); in assay [7], 9.36% (inactive); in assay [8], 4.59% (inactive). Further, the inhibition of aggregation in assay [2] was 23.9% (inactive). Further, the nuclei count in assay [2] turned out to be 77.4%; in assay [3], 96.1%. Moreover, the fluorescence slope in assay [4] is -0.428 (inactive). Besides, the NADPH fluorescence slope in assay [5] was -4.5e-05 (inactive). For the same compound, the slope in assay [6] is 0.00425 (inactive).

Consider `NC(=O)C1CCN(C(=S)c2cccs2)CC1`, for which the cell count in assay [1] stood at 759. For the same compound, the inhibition in assay [1] was 3.9% (inactive); in assay [3], -69.5% (inactive); in assay [7] it was 19.1% (inactive); in assay [8] it was 30.8% (inactive). In addition, in assay [2], the inhibition of aggregation was 12.1% (inactive). Also, the nuclei count in assay [2] turned out to be 105%; in assay [3], 107%. Moreover, in assay [4], the fluorescence slope was -0.49 (inactive). Also, the NADPH fluorescence slope in assay [5] is -1.4e-06 (inactive). The slope in assay [6] is 0.00525 (inactive).

`CCc1c(C)nc2ncnn2c1N1CCC(C(=O)NCc2cccc(OC)c2)CC1`: in assay [1], the cell count was 716. Further, the inhibition in assay [1] was -5.5% (inactive); in assay [3], -34.8% (inactive); in assay [7] it was 5.24% (inactive); in assay [8], 1.67% (inactive). Moreover, in assay [2], the inhibition of aggregation was -13.4% (inactive). For the same compound, the nuclei count worked out at 66% in assay [2] and 116% in assay [3]. Also, the fluorescence slope in assay [4] was -0.499 (inactive). The NADPH fluorescence slope in assay [5] was -4.5e-05 (inactive). The slope in assay [6] was 0.00565 (inactive).

As for `Cc1c(C(=O)N2CCCC2)sc(NC(=O)c2cccs2)c1C#N`, the cell count in assay [1] stood at 706. Further, the inhibition was 17.1% (inactive) in assay [1], -67.6% (inactive) in assay [3], 14.8% (inactive) in assay [7] and 12.4% (inactive) in assay [8]. In addition, in assay [2], the inhibition of aggregation is 10.4% (inactive). Besides, the figures for the nuclei count in assay [2] and in assay [3] were 86.7% and 130%, respectively. Also, the fluorescence slope in assay [4] is -0.504 (inactive). The NADPH fluorescence slope in assay [5] is -8.5e-06 (inactive). The slope in assay [6] is 0.00564 (inactive).

For `CCn1cc(C(=O)N=c2sc3ccccc3n2C)c(=O)c2ccc(C)nc21`, the cell count in assay [1] was 450. Further, the inhibition is 3.7% (inactive) in assay [1], -27.5% (inactive) in assay [3], 6.49% (inactive) in assay [7] and 23% (inactive) in assay [8]. The inhibition of aggregation in assay [2] is -5.2% (inactive). Also, the results for the nuclei count in assay [2] and in assay [3] were 107% and 97.3%, respectively. The fluorescence slope in assay [4] is -0.361 (inactive). Moreover, in assay [5], the NADPH fluorescence slope was -6.4e-05 (inactive). Moreover, the slope in assay [6] was 0.00595 (inactive).

In the case of `COc1ccccc1N1CCN(C(=O)c2cc(C3CC3)on2)CC1`, the cell count in assay [1] is 626. For the same compound, the inhibition is -8.7% (inactive) in assay [1], 1.1% (inactive) in assay [3], -5.11% (inactive) in assay [7] and 26.8% (inactive) in assay [8]. For the same compound, the inhibition of aggregation in assay [2] was -1.6% (inactive). In addition, the nuclei count in assay [2] is 85.4%; in assay [3] it was 95.8%. Further, in assay [4], the fluorescence slope is -0.607 (inactive). For the same compound, the NADPH fluorescence slope in assay [5] was -3.3e-05 (inactive). Also, the slope in assay [6] was 0.00629 (inactive).

Turning to `COc1ccc(-c2nnc(-c3cccs3)o2)cc1OC`, the cell count in assay [1] was determined as 384. The inhibition in assay [1] is -0.2% (inactive); in assay [3], 67.8% (active); in assay [7], -76.7% (inactive); in assay [8], -170% (inactive). Moreover, in assay [2], the inhibition of aggregation was 6.2% (inactive). Further, the nuclei count in assay [2] stood at 99%; in assay [3] it was 94.7%. In assay [4], the fluorescence slope was -0.343 (inactive). In addition, the NADPH fluorescence slope in assay [5] is 3e-05 (inactive). Further, the slope in assay [6] was 0.00689 (inactive).

On to `O=C(NCC(c1cccnc1)N1CCN(c2ccc(F)cc2)CC1)c1ccc(F)cc1` (centres undefined), for which the cell count in assay [1] is 346. Besides, the inhibition in assay [1] was 7.4% (inactive); in assay [3] it was -33.2% (inactive); in assay [7], 1.86% (inactive); in assay [8] it was 6.23% (inactive). The inhibition of aggregation in assay [2] is -9.9% (inactive). Besides, the nuclei count worked out at 84% in assay [2] and 96.5% in assay [3]. For the same compound, the fluorescence slope in assay [4] is -0.596 (inactive). For the same compound, in assay [5], the NADPH fluorescence slope was -4.6e-05 (inactive). In assay [6], the slope is 0.00545 (inactive).

As to `Cc1c(NC2=NC3(CCCCC3)Cc3ccccc32)c(=O)n(-c2ccccc2)n1C`, the cell count in assay [1] stood at 716. For the same compound, the inhibition in assay [1] is -5.3% (inactive); in assay [3], 59.1% (active); in assay [7], 13.1% (inactive); in assay [8], 21.6% (inactive). In addition, the inhibition of aggregation in assay [2] is 6.1% (inactive). In addition, the nuclei count in assay [2] stood at 101%; in assay [3], 72.3%. The fluorescence slope in assay [4] is -0.354 (inactive). In assay [5], the NADPH fluorescence slope was -6.6e-05 (inactive). The slope in assay [6] is 0.00622 (inactive).

With `CCOC(=O)Cn1nnnc1C(C(C)C)N(Cc1cc2c(C)cc(C)cc2[nH]c1=O)C1CCCC1` (centres undefined), the cell count in assay [1] came out at 666. Moreover, the inhibition is -13.4% (inactive) in assay [1], 39.1% (inactive) in assay [3], -15.9% (inactive) in assay [7] and 10.4% (inactive) in assay [8]. For the same compound, the inhibition of aggregation in assay [2] was -17.6% (inactive). Moreover, the nuclei count stood at 97.7% in assay [2] and 106% in assay [3]. In addition, in assay [4], the fluorescence slope was -0.498 (inactive). For the same compound, in assay [5], the NADPH fluorescence slope was 1.1e-05 (inactive). Besides, the slope in assay [6] is 0.0076 (inactive).

Consider `COc1cccc(C(=O)OCn2nnc3ccccc3c2=O)c1`, for which, in assay [1], the cell count came to 592. In addition, the inhibition is -5.6% (inactive) in assay [1], -14.7% (inactive) in assay [3], 17.1% (inactive) in assay [7] and 31.3% (inactive) in assay [8]. Further, the inhibition of aggregation in assay [2] was 16.9% (inactive). Also, the nuclei count worked out at 89.6% in assay [2] and 119% in assay [3]. For the same compound, the fluorescence slope in assay [4] was -0.616 (inactive). Also, the NADPH fluorescence slope in assay [5] is 4.3e-05 (inactive). Also, the slope in assay [6] is 0.00615 (inactive).
